In ChEMBL document CHEMBL1201862, “PubChem BioAssay data set” (2004):

Species: Homo sapiens
Experiment: Quantitative High-Throughput Screen for Compounds Blocking the Interaction Between CBF-beta and RUNX1 for the Treatment of Acute Myeloid Leukemia: Summary. [Related pubchem assays (depositor defined):AID1477, AID504370, AID504374, AID504375]; call rule not given here
Assay type: functional
With `O=C(O)CCCC[C@@H]1SC[C@@H]2NC(=O)N[C@@H]21` the Potency was 1780 nM (active).
For `O=C(O)CCCC[C@@H]1SC[C@H]2NC(=O)N[C@@H]12`, the Potency was 12600 nM (active).
For `CCCCn1c(NS(=O)(=O)c2ccccc2)c(C(=O)OCC)c2nc3ccccc3nc21`, the Potency was 112 nM (active).
For `CC1CC(NC(=O)C2C3CCC(O3)C2C(=O)O)CC(C)(C)C1` (centres undefined), the Potency was 112 nM (active).
